Data: ChEMBL document CHEMBL3433997, “St. Jude Leishmania screening dataset” (2016)

molecular target: Solute carrier family 2, facilitated glucose transporter member 1 (Homo sapiens) (UniProt P11166); assay: ST_JUDE_LEISH: Cytotoxicity at 2uM final concentration against transgenic Leishmania Mexicana promastigotes LmGLUT1 that are glucose transport deficient and complemented with the human glucose transporter GLUT1. Activity is measured by DNA content using SYBR green in vitro; type: functional
Sequence (P11166 whole entry): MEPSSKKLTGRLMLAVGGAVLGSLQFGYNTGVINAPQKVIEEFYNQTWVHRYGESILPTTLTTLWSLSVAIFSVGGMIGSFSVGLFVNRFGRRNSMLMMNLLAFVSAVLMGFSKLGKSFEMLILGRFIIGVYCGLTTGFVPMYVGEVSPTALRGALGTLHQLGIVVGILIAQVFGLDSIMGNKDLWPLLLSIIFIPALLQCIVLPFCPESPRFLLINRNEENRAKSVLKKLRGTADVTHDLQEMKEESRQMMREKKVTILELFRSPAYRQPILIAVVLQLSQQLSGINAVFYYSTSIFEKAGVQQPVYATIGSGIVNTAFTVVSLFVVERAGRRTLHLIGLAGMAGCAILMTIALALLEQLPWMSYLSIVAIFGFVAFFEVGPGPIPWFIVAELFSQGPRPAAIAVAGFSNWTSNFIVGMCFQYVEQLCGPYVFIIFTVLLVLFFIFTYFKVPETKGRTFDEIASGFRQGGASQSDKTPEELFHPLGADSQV

Row | Compound | inhibition [%]
1 | Cc1cc(N[C@@H](Cc2ccccc2)C(=O)NC2CCCC2)nc(NCCCOC(C)C)n1 | 7.62
2 | COC(=O)c1ccc(-c2ccc(-c3cccnc3)cc2C)cc1 | 91.7
3 | Cc1cc(OCCCN2CCN(CCN3CCOCC3)CC2)ccc1NC(=O)COc1ccc(Cl)cc1C(=O)c1cc(Cl)cc(C#N)c1 | 2.6
4 | CCOc1ccc(C(=O)Nc2cc(Br)c3c(c2)CNCC3)cc1C(F)(F)F | -0.39
5 | O=C(c1cccc(Cl)c1)N1CCN(c2ccc([N+](=O)[O-])c(NC3CC3)c2)CC1 | 0.4
6 | CCN(CC)CCNc1ccnc2c3ccccc3n(C)c12 | -1.54
7 | COc1ccc2nccc([C@@H](O)CN3CCC(NCCOc4ccccc4C(F)(F)F)CC3)c2c1 | 0.68
8 | O=C(Nc1cc(Cl)cc(Cl)c1)c1cnn(-c2ccc(F)cc2)c1C1CCNCC1 | -0.33
9 | CCOc1ccc2ccccc2c1CNCCCCCCNCc1c(OCC)ccc2ccccc12 | 7.3
10 | Brc1ccsc1-c1nc(NCCC(c2ccccc2)c2ccccc2)no1 | -0.74
11 | COc1cc2c(Nc3ccc(NC(=O)c4ccccc4)cc3)ncnc2cc1OCCCN1CCOCC1 | 3.25
12 | CC(C)C(=O)ONC1=NC(C)(C)N(OCCCOc2cc(Cl)c(Cl)cc2Cl)C(NOC(=O)C(C)C)=N1 | -0.37
13 | Oc1cccc(-c2nc(-c3ccccc3)c(-c3ccc4oc5ccc(-c6[nH]c(-c7cccc(O)c7)nc6-c6ccccc6)cc5c4c3)[nH]2)c1 | 3.36
14 | CC(=O)Nc1ccc(C(=O)Nc2cccc(-c3ccc(-c4nc5ccccc5[nH]4)cc3)c2)cn1 | 4.19
15 | CC(C)Sc1nncc(-c2cnnc(SC(C)C)n2)n1 | -0.53
16 | c1ccc2nc(NCCCCCCCCNc3ccc4ccccc4n3)ccc2c1 | 5.37
17 | O=C(NCCCCN1CCC(c2cccc3ccccc23)CC1)c1ccc(NC(=O)c2ccc(Cl)cc2)cc1 | 1.07
18 | COc1ccc(CCNCCCCCCNCCc2cccc([N+](=O)[O-])c2)cc1OC | 0.45
19 | CC(=O)c1ccc(N2C(=O)C3C(Cc4ccc(OC(C)(C)C)cc4)NC4(C(=O)N(Cc5ccc(C(C)(C)C)cc5)c5ccccc54)C3C2=O)cc1 (stereo not given) | 7.13
20 | NC1CCN(Cc2cccc(-c3ccc(-c4nc5cc(F)ccc5[nH]4)cc3)c2)C1 (stereo not given) | 2.82

Row | Compound | inhibition [%]
21 | CC(C)CCN1CCCN(Cc2ccc(C(=O)Nc3ccc(C(C)(C)C)cc3)cc2)CC1 | 2.66
22 | COc1ccc(NC(=O)CCNc2cc(C)nc(NCCOc3ccccc3)n2)cc1 | 2.22
23 | Nc1c(Cl)cc(C(O)CNCCCCCOCCCc2ccc(O)c3ncccc23)cc1Cl (stereo not given) | 103
24 | COc1cc(-n2c(CN3CCCC3)nc3cc(-c4ccc(Cl)cc4)sc3c2=O)ccc1OCCN1CCCC1 | 2.99
25 | COc1ccc2nc(C)cc(N/N=C/C=C/c3ccccc3)c2c1 | 5.48
26 | CC(CNCc1cn(Cc2cc(Br)cc(Br)c2)c2ccccc12)CNc1cc(=O)c2ccccc2[nH]1 (stereo not given) | 0.59
27 | N=C(N)Nc1ccc(CCc2ccc(NC(=N)N)cc2)cc1 | 4.14
28 | CC(C)(C)c1ccc2[nH]c(-c3ccc(/C=C/C(=O)NC4CCN(Cc5ccccc5)CC4)cc3)nc2c1 | 9.73
29 | CC(C)(CN)c1nc(-c2ccc(Cl)c(O)c2)c(-c2ccnc(N)n2)[nH]1 | -0.87
30 | CC1CCCC(Nc2noc(-c3sccc3Br)n2)C1 (stereo not given) | -0.93
31 | CC(C)(C)OC(=O)NCc1ccc(Nc2nnc(-c3ccc(OCC(=O)NC[C@@H]4CC[C@H]5C[C@@H]4C5(C)C)c([N+](=O)[O-])c3)o2)cc1 | 2.01
32 | Cc1ccc(Oc2ccccc2NC(=O)CCc2nc3ccccc3c(=O)[nH]2)cc1 | 0.1
33 | COc1ccc(-c2c(-c3ccc(OCc4ccccc4)cc3O)n[nH]c2C(F)(F)F)cc1 | 3.36
34 | CC1(C)CC(NCCCCCCCOc2ccc(OCc3ccccc3)cc2)CC(C)(C)N1 | 103
35 | O=c1cc(NCCCNCc2cc(Cl)c(Cl)cc2Cl)[nH]c2ccccc12 | 0.5
36 | Oc1ccc(-c2cc(-c3ccc(O)cc3)nc(-c3ccccc3)n2)cc1 | 2.51
37 | O=C(/C=C/c1ccc(Cl)c(Cl)c1)NCCCCCN1CCCN(C(=O)Nc2cc(Cl)nc(Cl)c2)CC1 | 5.11
38 | COc1ccc(C2=CCN(c3ccc(Cl)c(Cl)c3)C2=O)cc1OCCN1CCCCC1 | 3.36
39 | CCCc1cc(Cc2cnc(N)nc2N)cc(CCC)c1OCCCCC(=O)OC | 3.01
40 | CCn1cc(C(=O)O)c(=O)c2cc(F)c(N3CCN(S(=O)(=O)c4ccc(N)cc4)CC3)cc21 | 0.77

molecular target: Hexose transporter 1 (Plasmodium falciparum) (UniProt O97467); assay: ST_JUDE_LEISH: Cytotoxicity at 2uM final concentration against transgenic Leishmania Mexicana promastigotes LmPfHT that are glucose transport deficient and complemented with the Plasmodium falciparum hexose transporter. Activity is measured by DNA content using SYBR green in vitro; type: functional

Row | Compound | inhibition [%]
41 | Cc1cc(N[C@@H](Cc2ccccc2)C(=O)NC2CCCC2)nc(NCCCOC(C)C)n1 | 3.46
42 | COC(=O)c1ccc(-c2ccc(-c3cccnc3)cc2C)cc1 | 90.5
43 | Cc1cc(OCCCN2CCN(CCN3CCOCC3)CC2)ccc1NC(=O)COc1ccc(Cl)cc1C(=O)c1cc(Cl)cc(C#N)c1 | 0.79
44 | CCOc1ccc(C(=O)Nc2cc(Br)c3c(c2)CNCC3)cc1C(F)(F)F | -2.66
45 | O=C(c1cccc(Cl)c1)N1CCN(c2ccc([N+](=O)[O-])c(NC3CC3)c2)CC1 | 2.47
46 | CCN(CC)CCNc1ccnc2c3ccccc3n(C)c12 | 0.22
47 | COc1ccc2nccc([C@@H](O)CN3CCC(NCCOc4ccccc4C(F)(F)F)CC3)c2c1 | 2.17
48 | O=C(Nc1cc(Cl)cc(Cl)c1)c1cnn(-c2ccc(F)cc2)c1C1CCNCC1 | -0.39
49 | CCOc1ccc2ccccc2c1CNCCCCCCNCc1c(OCC)ccc2ccccc12 | 6.69
50 | Brc1ccsc1-c1nc(NCCC(c2ccccc2)c2ccccc2)no1 | 0.55
51 | COc1cc2c(Nc3ccc(NC(=O)c4ccccc4)cc3)ncnc2cc1OCCCN1CCOCC1 | 3.13
52 | CC(C)C(=O)ONC1=NC(C)(C)N(OCCCOc2cc(Cl)c(Cl)cc2Cl)C(NOC(=O)C(C)C)=N1 | 1.64
53 | Oc1cccc(-c2nc(-c3ccccc3)c(-c3ccc4oc5ccc(-c6[nH]c(-c7cccc(O)c7)nc6-c6ccccc6)cc5c4c3)[nH]2)c1 | 2.88
54 | CC(=O)Nc1ccc(C(=O)Nc2cccc(-c3ccc(-c4nc5ccccc5[nH]4)cc3)c2)cn1 | 3.31
55 | CC(C)Sc1nncc(-c2cnnc(SC(C)C)n2)n1 | -0.11
56 | c1ccc2nc(NCCCCCCCCNc3ccc4ccccc4n3)ccc2c1 | 3.68
57 | O=C(NCCCCN1CCC(c2cccc3ccccc23)CC1)c1ccc(NC(=O)c2ccc(Cl)cc2)cc1 | 0.25
58 | COc1ccc(CCNCCCCCCNCCc2cccc([N+](=O)[O-])c2)cc1OC | 1.78
59 | CC(=O)c1ccc(N2C(=O)C3C(Cc4ccc(OC(C)(C)C)cc4)NC4(C(=O)N(Cc5ccc(C(C)(C)C)cc5)c5ccccc54)C3C2=O)cc1 (stereo not given) | 4.25
60 | NC1CCN(Cc2cccc(-c3ccc(-c4nc5cc(F)ccc5[nH]4)cc3)c2)C1 (stereo not given) | 1.25

Row | Compound | inhibition [%]
61 | CC(C)CCN1CCCN(Cc2ccc(C(=O)Nc3ccc(C(C)(C)C)cc3)cc2)CC1 | 1.37
62 | COc1ccc(NC(=O)CCNc2cc(C)nc(NCCOc3ccccc3)n2)cc1 | 2.64
63 | Nc1c(Cl)cc(C(O)CNCCCCCOCCCc2ccc(O)c3ncccc23)cc1Cl (stereo not given) | 99.7
64 | COc1cc(-n2c(CN3CCCC3)nc3cc(-c4ccc(Cl)cc4)sc3c2=O)ccc1OCCN1CCCC1 | 2.69
65 | COc1ccc2nc(C)cc(N/N=C/C=C/c3ccccc3)c2c1 | 7.46
66 | CC(CNCc1cn(Cc2cc(Br)cc(Br)c2)c2ccccc12)CNc1cc(=O)c2ccccc2[nH]1 (stereo not given) | 1.26
67 | N=C(N)Nc1ccc(CCc2ccc(NC(=N)N)cc2)cc1 | 4.16
68 | CC(C)(C)c1ccc2[nH]c(-c3ccc(/C=C/C(=O)NC4CCN(Cc5ccccc5)CC4)cc3)nc2c1 | 10.5
69 | CC(C)(CN)c1nc(-c2ccc(Cl)c(O)c2)c(-c2ccnc(N)n2)[nH]1 | -0.81
70 | CC1CCCC(Nc2noc(-c3sccc3Br)n2)C1 (stereo not given) | 0.6
71 | CC(C)(C)OC(=O)NCc1ccc(Nc2nnc(-c3ccc(OCC(=O)NC[C@@H]4CC[C@H]5C[C@@H]4C5(C)C)c([N+](=O)[O-])c3)o2)cc1 | 2.91
72 | Cc1ccc(Oc2ccccc2NC(=O)CCc2nc3ccccc3c(=O)[nH]2)cc1 | 0.95
73 | COc1ccc(-c2c(-c3ccc(OCc4ccccc4)cc3O)n[nH]c2C(F)(F)F)cc1 | 1.26
74 | CC1(C)CC(NCCCCCCCOc2ccc(OCc3ccccc3)cc2)CC(C)(C)N1 | 102
75 | O=c1cc(NCCCNCc2cc(Cl)c(Cl)cc2Cl)[nH]c2ccccc12 | -0.04
76 | Oc1ccc(-c2cc(-c3ccc(O)cc3)nc(-c3ccccc3)n2)cc1 | 1.53
77 | O=C(/C=C/c1ccc(Cl)c(Cl)c1)NCCCCCN1CCCN(C(=O)Nc2cc(Cl)nc(Cl)c2)CC1 | 6.64
78 | COc1ccc(C2=CCN(c3ccc(Cl)c(Cl)c3)C2=O)cc1OCCN1CCCCC1 | 1.21
79 | CCCc1cc(Cc2cnc(N)nc2N)cc(CCC)c1OCCCCC(=O)OC | 0.4
80 | CCn1cc(C(=O)O)c(=O)c2cc(F)c(N3CCN(S(=O)(=O)c4ccc(N)cc4)CC3)cc21 | 0.41
